Results on 15 compounds are retold here after PubChem BioAssay (NCI).

About 83,000 compounds went through this panel and 20% of them were active in at least one assay; those are over-represented in the sample as a whole.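 The endpoint reported here, percent growth, reads 100 for growth as untreated, 0 for no net growth and -100 for all cells dead.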 Values without a mark were called inactive. Calls of active or inactive are those of the source. Rule for the calls: active = growth percent below 10; inactive = the rest.

Some test systems named below: RPMI-8226 leukemia; OVCAR-8 ovarian; OVCAR-5 ovarian; OVCAR-4 ovarian; SK-OV-3 ovarian; IGROV1 ovarian; OVCAR-3 ovarian; NCI/ADR-RES ovarian; T-47D breast; HS 578T breast.
What all share (test): NCI-60 one-dose screen, 48 h (100 = growth as untreated, 0 = no growth, -100 = all killed)
Common to all, as to details: 10 µM unless noted

Turning to `Cc1ccc(OCCCCCCNCCO)c(C)c1`, the growth is 9.43% (active) in the experiment with RPMI-8226 leukemia; -10% (active) in the experiment with OVCAR-8 ovarian; 35.9% in the experiment with OVCAR-5 ovarian; 16.8% in the experiment on OVCAR-4 ovarian; 16.8% in the experiment with SK-OV-3 ovarian; -4.59% (active) in the experiment on IGROV1 ovarian. For the same compound, the growth in the experiment on OVCAR-3 ovarian was 24%; in the experiment with NCI/ADR-RES ovarian it was 8.9% (active); in the experiment on T-47D breast it was 5.9% (active).
As for `N#Cc1c(N)nc2c(c1N)C(c1ccc(F)cc1)c1ccc(N)cc1O2` (stereo not given), the growth in the experiment on RPMI-8226 leukemia is 103%; in the experiment on OVCAR-8 ovarian, 97.5%; with OVCAR-5 ovarian, 99.1%; in the experiment on OVCAR-4 ovarian it was 96.7%; in the experiment on SK-OV-3 ovarian, 119%; in the experiment with OVCAR-3 ovarian, 118%. For the same compound, the growth was 95.6% in the experiment on HS 578T breast, 107% in the experiment on NCI/ADR-RES ovarian and 92.3% in the experiment with T-47D breast.
`Nc1cccc(Nc2cc(S(=O)(=O)O)c(N)c3c2C(=O)c2ccccc2C3=O)c1`: the growth was 110% with RPMI-8226 leukemia; 104% with OVCAR-8 ovarian; 111% with OVCAR-5 ovarian; 107% in the experiment with OVCAR-4 ovarian; 88.6% in the experiment with SK-OV-3 ovarian; 103% in the experiment on OVCAR-3 ovarian. For the same compound, the growth was 107% in the experiment with HS 578T breast, 106% in the experiment with NCI/ADR-RES ovarian and 93.1% in the experiment on T-47D breast.
Regarding `COc1ccc(N)c(-c2cc3c(c4c2[nH]c2ccc(OC)cc24)CCCC3)c1`, the growth was 68.5% in the experiment with RPMI-8226 leukemia; 87.4% in the experiment on OVCAR-8 ovarian; 95.5% in the experiment on OVCAR-5 ovarian; 93.3% in the experiment with OVCAR-4 ovarian; 77.3% in the experiment with SK-OV-3 ovarian; 86.1% in the experiment on OVCAR-3 ovarian. Also, the figures for the growth in the experiment with HS 578T breast, in the experiment on NCI/ADR-RES ovarian and in the experiment on T-47D breast were 85.9%, 85.7% and 62.7%, respectively.
Consider `O=C(Nc1ccc(C23CC4CC(CC(c5ccccc5)(C4)C2)C3)cc1)c1cccs1`, for which the growth was 41.1% in the experiment on RPMI-8226 leukemia; 57.5% in the experiment with OVCAR-8 ovarian; 100% in the experiment on OVCAR-5 ovarian; 58% in the experiment with OVCAR-4 ovarian; 99.3% with SK-OV-3 ovarian; 92.8% with IGROV1 ovarian. Besides, the growth was 71.1% in the experiment with OVCAR-3 ovarian, 58% in the experiment on NCI/ADR-RES ovarian and 49.2% in the experiment with T-47D breast.
As for `Cc1ccc2cc3c(N)c4c(C)ccc(C)c4nc3nc2c1`, the growth in the experiment on RPMI-8226 leukemia is 34.3%; in the experiment with OVCAR-8 ovarian it was 34.2%; in the experiment with OVCAR-5 ovarian, 89.5%; in the experiment on OVCAR-4 ovarian, 72.9%; in the experiment with SK-OV-3 ovarian it was 93.3%; in the experiment on OVCAR-3 ovarian it was 81.3%. The growth with HS 578T breast was 70%; in the experiment with NCI/ADR-RES ovarian, 72.7%; with T-47D breast it was 6.15% (active).
For the compound `OC(CNC1CCCCC1)Cn1c2ccc(I)cc2c2cc(I)ccc21` (stereo not given), the growth was 52.2% with RPMI-8226 leukemia; 70.9% in the experiment with OVCAR-8 ovarian; 82.9% with OVCAR-5 ovarian; 77% in the experiment on OVCAR-4 ovarian; 91.6% in the experiment on SK-OV-3 ovarian; 65.7% with OVCAR-3 ovarian. Also, the figures for the growth in the experiment with HS 578T breast, in the experiment on NCI/ADR-RES ovarian and with T-47D breast were 79.6%, 62.8% and 81.3%, respectively.
Consider `O=C(c1nc2ccccc2[nH]1)C1C(c2cccc([N+](=O)[O-])c2)C2CC3CCCCC3N2[C@@]12C(=O)Nc1cc(Cl)ccc12` (stereo not given in full), for which the growth in the experiment with RPMI-8226 leukemia is 7.96% (active); in the experiment on OVCAR-8 ovarian it was 45.1%; in the experiment on OVCAR-5 ovarian it was 32%; with OVCAR-4 ovarian it was 27.5%; with IGROV1 ovarian, 10.3%; in the experiment on OVCAR-3 ovarian it was 45.5%. In addition, the growth is 33.6% in the experiment with HS 578T breast, 39.7% in the experiment with NCI/ADR-RES ovarian and 38.4% in the experiment with T-47D breast.
Consider `Cc1ccc2c(n1)C(=O)C(Oc1ccc(Br)cc1)=CC2=O`, for which the growth in the experiment with RPMI-8226 leukemia is 78.7%; with OVCAR-8 ovarian, 92.3%; in the experiment on OVCAR-5 ovarian, 114%; with OVCAR-4 ovarian, 94.5%; with IGROV1 ovarian, 104%; in the experiment on OVCAR-3 ovarian it was 84.2%. The growth in the experiment on HS 578T breast was 100%; in the experiment with NCI/ADR-RES ovarian, 95.8%; with T-47D breast it was 59.2%.
Take `COC(=O)/C(CCC=C(C)C)=C1\[C@@H](OC(C)=O)C[C@@]2(C)[C@H]1CC(=O)[C@H]1[C@@]3(C)CC[C@H](NCc4ccccc4)[C@@H](C)[C@@H]3CC[C@@]12C`: the growth in the experiment on RPMI-8226 leukemia is 49.5%; with OVCAR-8 ovarian, 92.4%; in the experiment with OVCAR-5 ovarian, 95%; in the experiment with OVCAR-4 ovarian, 80.7%; in the experiment with IGROV1 ovarian, 73.4%; in the experiment on OVCAR-3 ovarian, 89.2%. Also, the growth in the experiment with HS 578T breast was 73.7%; in the experiment with NCI/ADR-RES ovarian, 88.3%; in the experiment with T-47D breast, 92.3%.
As for `Clc1ccc(COc2ccc(Nc3ncnc4onc(-c5ccccc5)c34)cc2)cc1`, the growth in the experiment on RPMI-8226 leukemia is 74.8%; in the experiment on OVCAR-8 ovarian, 92.2%; in the experiment with OVCAR-5 ovarian, 92.8%; with OVCAR-4 ovarian it was 7.69% (active); in the experiment on IGROV1 ovarian, 83.4%; with OVCAR-3 ovarian it was 92.8%. Further, the growth in the experiment on HS 578T breast is 82.1%; in the experiment on NCI/ADR-RES ovarian, 77%; with T-47D breast, 77%.
For `CCN1C(=O)N(CC)C2C1NN=c1s/c(=C3\C(=O)N(CC(C)(C)C)c4ccccc43)c(=O)n12` (stereo not given), the growth was 36.7% in the experiment with RPMI-8226 leukemia; 32.7% in the experiment on OVCAR-8 ovarian; 51.1% in the experiment with OVCAR-5 ovarian; 27.6% in the experiment on OVCAR-4 ovarian; 24.1% in the experiment on IGROV1 ovarian; -18.4% (active) with OVCAR-3 ovarian. Also, the growth is 18.9% in the experiment on HS 578T breast, 11.3% in the experiment with NCI/ADR-RES ovarian and 58.1% with T-47D breast.
Take `Fc1ccc(Oc2ccc(Nc3ncnc4onc(-c5ccccc5)c34)cc2)cc1`: the growth is 113% in the experiment on RPMI-8226 leukemia; 95.5% with OVCAR-8 ovarian; 101% in the experiment with OVCAR-5 ovarian; 102% in the experiment on OVCAR-4 ovarian; 87.6% with IGROV1 ovarian; 109% in the experiment with OVCAR-3 ovarian. Further, the figures for the growth in the experiment on HS 578T breast, in the experiment with NCI/ADR-RES ovarian and with T-47D breast were 96.6%, 101% and 94.5%, respectively.
As for `O=Cc1c(OCc2cnnn2CC(=O)Nc2ccc(Cl)cc2)ccc2ccccc12`, the growth is 105% in the experiment with RPMI-8226 leukemia; 99.2% in the experiment with OVCAR-8 ovarian; 94.8% with OVCAR-5 ovarian; 100% with OVCAR-4 ovarian; 96% with IGROV1 ovarian; 103% with OVCAR-3 ovarian. Besides, the growth is 101% with HS 578T breast, 102% with NCI/ADR-RES ovarian and 104% with T-47D breast.
As for `Cn1c(/C=C(\C#N)c2cccc(C(F)(F)F)c2)nc2c(N3CCOCC3)nc(Cl)nc21`, the growth in the experiment with RPMI-8226 leukemia is -23.4% (active); in the experiment on OVCAR-8 ovarian, 7.88% (active); in the experiment with OVCAR-5 ovarian, -53.7% (active); in the experiment on OVCAR-4 ovarian it was -56.4% (active); with IGROV1 ovarian it was -27.7% (active); in the experiment on OVCAR-3 ovarian it was -85% (active). Also, the growth in the experiment on HS 578T breast was -12% (active); in the experiment on NCI/ADR-RES ovarian, 20.1%; in the experiment on T-47D breast it was -36.6% (active).
